Compounds with a hit are over-represented: about 4.1% of the library has one in this group of screens.
hcDAF-12 act: activators of H. contortus DAF-12 nuclear receptor; activation, % at 6.8 µM; AID 652067; actives 1.4% (n = 370,000); HEK293 hcDAF-12 lit1-tk-luc reporter, luminescence; 0% DMSO, 100% Δ7-dafachronic acid;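 active = activation above the mean of all tested compounds plus 3 SD, cut at about 5.5% in these data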;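 also: 100% = response to 3 µM Δ7-dafachronic acid high control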
DAX1 inh-1: blocks DAX1 repression of SF-1 activated StAR promoter; inhibition, % at 6.8 µM; actives 1.1% (n = 370,000); HEK293T StAR-luciferase reporter, SF-1/DAX-1 repression relief;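 active = inhibition above the mean over all tested compounds plus 3 SD, cut at about 3.6% in these data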;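 also: 0% = DAX-1 cells with DMSO and 100% = cells lacking DAX-1 with DMSO; higher inhibition means more luminescence from relief of DAX-1 repression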
hgDAF-12 ag: hgDAF-12 agonism, primary luciferase screen. HEK293 GAL4-hgDAF12 UAS-luciferase reporter, agonist luminescence; normalized to butyrate control. activation, % at 6.8 µM. actives 1.8% (n = 370,000);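 active = activation above a cutoff set at the mean of all screened compounds plus 3 SD, cut at about 10% in these data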;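 also: 0% = DMSO wells and 100% = sodium butyrate wells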
ssDAF-12 act: activates DAF-12 receptor from parasite S. stercoralis; HEK293 ssDAF-12/GRIP1 lit1-tk-luc reporter, luminescence; % of 3 µM dafachronic acid response; activation, % at 6.8 µM; AID 652126; actives 1% (n = 370,000);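 active = activation above the mean over all tested compounds plus 3 SD, cut at about 0.9% in these data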;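 also: 0% = DMSO-only wells and 100% = 3 µM delta7-dafachronic acid wells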
DAX1 inh-2: inhibitors of human orphan nuclear receptor DAX1 (NR0B1). P51843. HEK293 Gal4-DAX1 luciferase reporter, luminescence. inhibition, % at 6.75 µM. actives 0.99% (n = 340,000);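 active = inhibition above the mean over all tested compounds plus 3 SD, cut at about 4.2% in these data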;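 also: 0% = DAX1-transfected cells with DMSO and 100% = empty-vector control cells with DMSO; inhibition shows as a rise in luminescence from relieved DAX1 repression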
Target sequence (P51843 207-470 limits assumed): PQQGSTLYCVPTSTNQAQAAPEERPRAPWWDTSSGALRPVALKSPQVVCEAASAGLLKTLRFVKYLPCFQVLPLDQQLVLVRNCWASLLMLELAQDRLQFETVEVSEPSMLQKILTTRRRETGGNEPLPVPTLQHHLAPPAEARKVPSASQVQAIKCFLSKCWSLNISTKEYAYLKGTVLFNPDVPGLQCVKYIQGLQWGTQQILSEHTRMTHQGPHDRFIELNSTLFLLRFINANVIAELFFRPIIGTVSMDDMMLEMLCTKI
LXRb hcDAF ctr: activates human LXR-beta, counter-screen for hcDAF-12 agonists | shares compounds with hcDAF-12 act | HEK293 Gal4-LXR tk-luc reporter, luminescence, 24 h; normalized: DMSO 0%, positive control 100% | activation, % at 6.8 µM | 3,400 tested, under 10 active | AID 743027;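 active = mean percent activation of the reporter above a cutoff set as the average over tested compounds plus their standard deviation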
Target sequence (P55055 whole entry, looked up, the tested form may be a part): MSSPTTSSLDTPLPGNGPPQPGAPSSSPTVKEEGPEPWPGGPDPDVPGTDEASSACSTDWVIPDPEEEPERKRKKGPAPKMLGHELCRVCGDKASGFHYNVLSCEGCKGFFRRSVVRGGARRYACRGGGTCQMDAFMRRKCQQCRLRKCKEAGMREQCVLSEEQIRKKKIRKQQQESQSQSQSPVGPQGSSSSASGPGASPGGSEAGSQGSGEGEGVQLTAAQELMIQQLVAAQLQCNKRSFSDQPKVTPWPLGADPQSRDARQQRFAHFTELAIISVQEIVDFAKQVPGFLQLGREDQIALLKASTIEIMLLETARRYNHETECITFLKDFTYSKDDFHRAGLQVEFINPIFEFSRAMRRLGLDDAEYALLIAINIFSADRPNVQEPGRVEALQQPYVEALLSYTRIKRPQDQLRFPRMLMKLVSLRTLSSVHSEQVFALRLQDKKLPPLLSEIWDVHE
hcDAF12 conf: hcDAF-12 agonism, confirmation assay. shares compounds with hcDAF-12 act. HEK293 hcDAF-12 lit1-tk-luc reporter, luminescence; % of Δ7-dafachronic acid response. activation, % at 6.8 µM. actives 61% (n = 3,400). AID 743032;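 active = mean activation across triplicate tests above the threshold derived from the earlier primary screen, cut at about 5.5% in these data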;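 also: 0% = DMSO only wells and 100% = 3 µM Δ7-dafachronic acid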
Active calls of the source: *; . = no result shown.

SMILES | hcDAF-12 act | DAX1 inh-1 | hgDAF-12 ag | ssDAF-12 act | DAX1 inh-2 | LXRb hcDAF ctr | hcDAF12 conf
Fc1cccc(F)c1/C=N/Nc1ccccn1 | 7.1* | 1.5 | 13.2* | 1.5* | 5.2* | 0.5 | 10.0*
CC1CCN(c2c3c(nc4ncnn24)CCCC3)CC1 | -2.9 | -1.6 | 4.3 | -1.2 | . | . | .
CC1=C(C(=O)Nc2ccccn2)C(c2ccc(Cl)cc2Cl)NC(=S)N1 (stereo not given) | 1.4 | 0.6 | 1.5 | -0.8 | 0.4 | . | .
CCc1ccc(/C=C/C(=O)NC2=NCCS2)cc1 | 3.7 | . | 10.0 | 0.2 | . | . | .
O=C(Nc1nc2ccccc2s1)C1CCCO1 (stereo not given) | 7.5* | 2.1 | 9.5 | 0.5 | 0.2 | 1.1 | 6.7*
COc1ccccc1C(=O)N/C(N)=N/c1nc2ccccc2o1 | 7.0* | 0.8 | 3.9 | 1.1* | 0.4 | 0.5 | 8.6*
Cc1cccc(-c2nnc(SCC(=O)N3CCOCC3)o2)c1 | 6.8* | 0.8 | 7.2 | -0.2 | 3.4 | 0.0 | 3.4
COc1ccccc1C(=O)NC(=O)Nc1cccc(Cl)c1 | 13.3* | 1.9 | 14.5* | 0.8 | 3.5 | 1.9 | 17.9*
COc1ccc(NC(=O)Nc2nc3ccccc3s2)cc1 | 7.1* | 2.2 | 11.2* | 0.5 | 2.3 | 0.7 | 1.8
Cc1cc2ccccc2n1CCNC(=O)c1ccc(S(=O)(=O)N2CCCCC2)cc1 | 7.5* | 0.9 | 0.4 | -0.6 | -0.7 | -0.2 | -0.3
CC1=C2NC(N)=[N+](Cc3ccc4c(c3)OCO4)CC2n2c(=O)n(-c3ccccc3)c(=O)n2C1 (stereo not given) | -2.4 | 0.0 | -0.3 | -1.5 | . | . | .
Cc1c(C(=O)N2CCN(C(=O)c3ccccc3)CC2)oc2ccc(F)cc12 | 0.1 | -0.3 | 2.4 | -1.0 | 0.2 | . | .
COc1ccccc1-c1nnc(SCC(=O)N2CCOCC2)o1 | 10.2* | 2.6 | 9.3 | 1.1* | 1.9 | 0.3 | 11.1*
CC(=O)Nc1ccc(/C(C)=N/NC(=O)c2ccncc2)cc1 | -0.6 | -0.1 | 2.0 | -0.8 | 0.1 | . | .
Cn1ncc(Cl)c1C(=O)NCc1ccc2c(c1)OCO2 | -1.8 | -6.6 | -1.2 | -1.0 | -0.9 | . | .
Cc1ccc(Cc2c(-c3ccccc3)nc3ccc(Br)cn23)cc1 | 2.4 | 2.0 | 6.7 | -0.5 | 0.2 | . | .
Cc1ccc(C)c(NCC(=O)c2ccc(Cl)cc2)c1 | 7.1* | 0.5 | 12.4* | 0.7 | -1.1 | -0.2 | 0.7
CC(=O)N1CCN(S(=O)(=O)c2ccc3c(c2)oc(=O)n3C)CC1 | -1.0 | 0.9 | -0.3 | -1.3 | . | . | .
COc1ccc(-c2noc(C3CCCN(C(=O)Nc4ccc(C)c(F)c4)C3)n2)cc1 (stereo not given) | -1.4 | -1.2 | 3.9 | -1.2 | . | . | .
CCc1ccc(OCC(=O)NC(C)(C)C)cc1 | 10.9* | -0.3 | -3.4 | -0.7 | -0.3 | -0.1 | -0.7
COc1ccc2nc(N=Nc3ccc(O)c4ccccc34)sc2c1 | 11.9* | -0.4 | 1.9 | 0.6 | -0.1 | -0.2 | 1.5
Cc1cc(C)cc(NC(=S)Nc2ccccn2)c1 | 7.5* | 0.5 | 4.1 | 0.7 | 0.0 | 0.1 | 3.7
Cc1ccc(NC(=S)Nc2ccccn2)cc1C | 8.6* | 1.0 | 12.8* | 1.8* | . | 0.7 | 10.8*
Cc1ccc(-n2c(SCC(=O)c3ccc4ccccc4c3)nnc2-c2cccnc2)cc1 | -0.3 | -0.3 | -1.4 | -1.5 | . | . | .
O=C(NCc1ccco1)C1CCCN(S(=O)(=O)c2ccc(F)cc2)C1 (stereo not given) | -1.8 | 0.5 | -1.3 | -1.3 | . | . | .
SMILES | hcDAF-12 act | DAX1 inh-1 | hgDAF-12 ag | ssDAF-12 act | DAX1 inh-2 | LXRb hcDAF ctr | hcDAF12 conf
CC(=O)Oc1c(Br)cc(N(C(C)=O)S(=O)(=O)c2ccccc2)c2ccccc12 | 12.4* | -1.7 | -0.2 | 0.5 | -0.9 | -0.2 | 1.8
O=C/C(=C\Nc1ccccn1)c1nc2cc(Cl)ccc2o1 | 6.8* | 0.8 | 2.3 | 0.9* | 1.7 | 0.1 | 3.6
O=Cc1cn(CC(=O)N2CCOCC2)c2ccccc12 | 0.4 | 0.0 | 0.0 | -0.7 | 0.2 | . | .
COc1ccc2c(c1)[C@@]1(OCCC=C[C@H]1C)C(=O)N2Cc1ccc(F)cc1 | -1.6 | -0.3 | 1.3 | -1.0 | . | . | .
Cc1cc(NC(=O)CSc2nnc(-c3ccncc3)n2Cc2ccccc2)n(-c2ccccc2)n1 | -0.5 | -0.2 | 0.1 | -0.4 | -0.5 | . | .
CCCCN(C)C(=O)CSc1nnc(-c2cccnc2)n1C1CCCCC1 | -2.1 | 0.8 | -3.7 | -0.8 | . | . | .
CC1=C(C(=O)OC2CCCC2)C(c2coc3ccccc3c2=O)C2=C(CCCC2=O)N1 (stereo not given) | 2.1 | -0.9 | -0.3 | 0.2 | -0.4 | . | .
Cc1nn(-c2ccccc2)c2c1C1(C(=O)N(C)c3ccccc31)N(c1ccccc1)C(=O)N2 (stereo not given) | 6.6* | 2.0 | 2.5 | 0.1 | -1.6 | -0.2 | 3.6
N#C/C(=C(/O)c1ccc(F)cc1)c1nc2ccccc2s1 | 7.2* | 1.4 | 11.3* | 0.5 | 1.6 | 0.2 | 2.2
COc1ccc(CC(=O)O/N=C(\N)c2ccc(C)cc2)cc1 | 7.7* | 0.2 | 5.3 | 1.6* | 2.2 | 0.2 | 8.5*
COc1cccc(-c2ccc3c(c2)[C@@H]2C[C@H]4[C@@H](CN2CC3)[C@H](C)ON4C)c1 | -0.1 | -0.2 | 0.3 | 0.1 | . | . | .
NC(=S)Nc1nc2ccccc2s1 | 7.9* | 1.6 | 9.7 | 0.8 | 0.2 | 0.5 | 7.0*
C=CCN1C(C(=O)OC)CN(Cc2cn(Cc3ccc(F)cc3)nn2)CCS1(=O)=O (stereo not given) | -1.9 | 2.5 | 1.3 | -0.8 | . | . | .
CCOc1ccc(NC(=O)C(C)Oc2ccccc2C(=O)Nc2ccc(C)c(Cl)c2)cc1 (stereo not given) | 7.0* | 0.2 | 8.1 | 0.7 | -0.1 | 0.0 | 7.4*
CN(C)S(=O)(=O)c1ccc(C(=O)NCC(=O)Nc2ccc(F)c(F)c2)cc1 | 6.8* | 0.1 | -0.6 | -0.8 | 0.3 | -0.1 | 1.0
CCOC(=O)Cc1nc(N2CCN(CCN)CC2)c2c(C)c(C(=O)OCC)sc2n1 | -3.0 | 0.7 | -1.1 | -0.2 | . | . | .
CN(C)c1ccc(/C=N/Nc2nc3ccccc3o2)cc1 | 7.7* | 1.8 | 10.3 | 0.9 | -1.1 | 1.1 | 5.4
Cc1cc2c(c(=O)o1)[C@@]1(C(=O)N(C)c3ccccc31)C1=C(CCC1=O)O2 | -0.8 | -0.6 | -0.1 | -1.3 | . | . | .
Cc1cc(C(=O)CN2CCCCC2)c(C)n1-c1ccc(F)cc1 | 0.5 | 1.1 | 5.3 | -1.1 | 2.5 | . | .
C#Cc1cccc(OC[C@@H](O)CN2CCC(C(O)(c3ccccc3)c3ccccc3)CC2)c1 | -0.8 | 0.2 | 3.5 | -1.2 | . | . | .
C[C@@H]1CN(C(=O)OC(C)(C)C)CCN1c1ccc(N2CC[C@@H](O)C2)c(C#N)c1 | -2.7 | -1.5 | -2.8 | -1.4 | . | . | .
C/C(Cn1cnc([N+](=O)[O-])n1)=N\NC(=O)c1ccccc1O | 1.3 | 0.8 | 8.0 | -1.0 | 1.0 | . | .

Screens from PubChem.
